Measured values published in the supplement of paper PMC3334620.
Whole data set: some 33,000 sequences, median “E-score (-0.5 to 0.5)” near -0.011, cut for the highest 2% near 0.28. What follows is part of a selection rich in the highest values, with near analogues and random picks from the rest.

Biological target: T1, Gcr1 (UniProt P07261)
T1 sequence: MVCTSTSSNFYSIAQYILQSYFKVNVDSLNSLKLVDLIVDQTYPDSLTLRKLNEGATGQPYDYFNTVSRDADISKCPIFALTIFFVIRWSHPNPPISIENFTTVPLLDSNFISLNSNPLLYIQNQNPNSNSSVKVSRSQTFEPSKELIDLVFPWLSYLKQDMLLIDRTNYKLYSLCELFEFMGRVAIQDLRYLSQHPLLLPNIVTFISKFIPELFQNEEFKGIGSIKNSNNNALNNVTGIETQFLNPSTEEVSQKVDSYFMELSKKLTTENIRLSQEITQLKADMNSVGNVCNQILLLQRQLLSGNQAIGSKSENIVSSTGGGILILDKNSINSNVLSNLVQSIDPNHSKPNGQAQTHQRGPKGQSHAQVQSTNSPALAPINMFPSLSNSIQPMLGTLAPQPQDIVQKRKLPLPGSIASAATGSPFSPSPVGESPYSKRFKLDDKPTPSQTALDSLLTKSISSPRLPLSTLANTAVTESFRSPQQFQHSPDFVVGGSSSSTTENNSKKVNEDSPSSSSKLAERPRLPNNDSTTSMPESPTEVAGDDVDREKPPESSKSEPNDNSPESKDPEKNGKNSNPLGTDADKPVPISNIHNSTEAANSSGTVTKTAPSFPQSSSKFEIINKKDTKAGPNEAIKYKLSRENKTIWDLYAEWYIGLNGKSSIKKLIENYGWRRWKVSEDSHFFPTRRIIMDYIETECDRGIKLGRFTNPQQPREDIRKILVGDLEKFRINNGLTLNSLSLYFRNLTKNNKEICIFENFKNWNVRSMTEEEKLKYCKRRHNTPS
Assay: PBM E-score (8-mer binding enrichment) (E-score (-0.5 to 0.5)); higher = stronger / more preferred TF binding
Settings: protein concentration: 100 nM; construct: GST-full length
In short: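 Yeast transcription factors carrying a GST tag, as full-length proteins or DNA-binding domains, were produced by PURExpress in vitro transcription/translation. About 100-200 nM protein was applied to universal all-10-mer Agilent arrays, double-stranded by primer extension on fresh or once-stripped slides. Bound protein was detected with fluorescent anti-GST, and scans were normalised with masliner. The Universal PBM Analysis Suite gave each ungapped eight-base word, pooled with its reverse complement, an E-score, a modified Wilcoxon-Mann-Whitney statistic.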

Row | Sequence | PBM E-score
1 | CCGCCCGC | -0.0787
2 | CCAGATTA | 0.233
3 | CTGGTTCC | 0.34
4 | ACGGTAAG | -0.0708
5 | AAGACGCT | 0.218
6 | AGGCATCA | -0.162
7 | CGCCTGTC | -0.105
8 | ATTCCTGC | 0.048
9 | GTCCTAAA | 0.21
10 | GCGCCTAC | 0.256
11 | AGGGTGCC | 0.39
12 | GCAAAGAA | 0.00261
13 | CATGCTGA | -0.229
14 | CCCACTAA | 0.241
15 | GACACCTA | 0.0961
16 | AGCAAACT | 0.0882
17 | CACAGCCC | -0.232
18 | GAGCAGCC | 0.217
19 | ACATTCCT | 0.0561
20 | AGAGCTTA | -0.119
21 | ACTAATGC | 0.0263
22 | TACCGTAA | 0.0593
23 | TCGTCTAA | 0.112
24 | CCCCACAC | 0.108
25 | AGCTGCCG | 0.289

Row | Sequence | PBM E-score
26 | TAGCTGCA | -0.0344
27 | GCCAAAAC | 0.128
28 | AAGTAGAA | 0.0726
29 | AATACCGA | 0.0609
30 | CAAGACGC | 0.238
31 | CCTGTGAG | -0.218
32 | ATGGAATC | 0.29
33 | CCGGCTGC | 0.314
34 | ATCCGGAC | -0.106
35 | CGGAACCA | 0.114
36 | CGCAACAG | -0.0598
37 | CAAGAATA | 0.19
38 | ACCGGAAG | 0.303
39 | AGAAGTTA | 0.0491
40 | GGACGCCC | 0.441
41 | CGGATGTC | 0.0736
42 | AGTCCTGG | 0.0342
43 | GACCACTA | 0.179
44 | CGTCCAAG | -0.0458
45 | GTGAGAAC | -0.0123
46 | AGGCGCTA | 0.0978
47 | GTAGGATA | -0.109
48 | AGCGTCAC | -0.078
49 | AGACGAAT | 0.0336
50 | AGCAACCA | 0.349

Row | Sequence | PBM E-score
51 | AGAAGAAT | 0.119
52 | CTCAATAC | -0.00463
53 | AGGGTGCA | -0.0715
54 | AGCTTCGG | 0.17
55 | AGGGATAT | -0.234
56 | CGGGATTA | -0.0698
57 | ATCGAGCG | -0.167
58 | AGCGGGCA | -0.156
59 | CTCTGCGC | -0.22
60 | CAGGCAGC | 0.285
61 | AGTATCTA | -0.103
62 | GGGGGAGA | -0.233
63 | TCCATAGA | 0.203
64 | AAAGCTAA | -0.0138
65 | AGGAATCG | 0.294
66 | AAGAAGAA | 0.303
67 | GTAGCTGA | -0.023
68 | ACAGATAG | -0.00305
69 | TCTGCCCA | -0.249
70 | CACACAAG | 0.128
71 | AGGGAGCA | -0.171
72 | AATACAGG | 0.343
73 | GACTGTCA | -0.154
74 | GCAGCTAA | 0.329
75 | AGATTCCA | 0.426

Row | Sequence | PBM E-score
76 | CCAAAGGC | -0.185
77 | ATGGATCA | -0.201
78 | AGGGGAAA | 0.0362
79 | CGTGGAGC | -0.0506
80 | ACCGGATC | 0.0302
81 | CTGGCTTA | -0.159
82 | ACCAGAAA | 0.0905
83 | CAAGGAAG | 0.143
84 | CGTGCCCA | 0.0649
85 | GCAGAAGC | 0.0881
86 | GCGTCTAA | 0.357
87 | GCATCCGA | 0.33
88 | ACGGTTCC | 0.0629
89 | CATTTAAA | 0.287
90 | AGGGCTTC | 0.339
91 | GCAGCTGC | 0.249
92 | GAGAATCC | 0.236
93 | AGGCACCA | 0.136
94 | AGAGGAAA | -0.0469
95 | ACGTCAGA | -0.0561
96 | ACACGAAA | -0.131
97 | GTCCGTAA | 0.215
98 | ATGTTCCG | -0.119
99 | AGGCGCGC | 0.16
100 | CCAGATCC | 0.185

Row | Sequence | PBM E-score
101 | AGGCCCCG | 0.0239
102 | AAGGTGCA | -0.0118
103 | GTTACCCA | -0.141
104 | AAAAGCCC | -0.194
105 | CGCAACCA | 0.147
106 | CGACTGGA | 0.316
107 | CCCAGTCC | -0.0352
108 | ATCATCCG | -0.191
109 | GGGCGCAC | -0.138
110 | CGGAATCA | 0.0684
111 | AGTGGTGG | 0.305
112 | CGGGATCC | 0.371
113 | AAAATAGT | 0.0219
114 | CGCAGCGA | 0.22
115 | CTCATCAG | 0.0338
116 | TCCCTACA | 0.00308
117 | CGTCTCCC | 0.0616
118 | AGGGCGCC | 0.399
119 | GGATTGAC | -0.0943
120 | AAGCAGAT | -0.03
121 | CCTTCCAG | 0.0686
122 | AGGCAACC | 0.0186
123 | ACGCGCAT | -0.0657
124 | ATAGAGGA | 0.346
125 | ATGGAATA | 0.0994

Row | Sequence | PBM E-score
126 | ACCAATGG | 0.0385
127 | AAGTTTGG | 0.179
128 | ATAGCTGA | -0.0965
129 | GACGCTGA | 0.301
130 | CCTTGGCC | -0.327
131 | ACTTCTAA | 0.0859
132 | AGCTTCGA | 0.0125
133 | TCTGCAGA | -0.194
134 | CGGTATCA | -0.0496
135 | ATAGCACC | 0.159
136 | CGCGTCTA | 0.137
137 | AGGCTACC | 0.0739
138 | CAGGCCGA | -0.0271
139 | CAAGGAAC | 0.0885
140 | CCAGATAA | 0.0427
141 | AAGCACCG | 0.0663
142 | GCGCATCA | 0.0737
143 | AAACGCCG | 0.0308
144 | AGGGCGCA | -0.0301
145 | CGAAGCCA | 0.272
146 | CGAATGGC | 0.137
147 | CGGTAGCA | -0.0732
148 | GTCACCAA | 0.0813
149 | CGTATAAC | 0.269
150 | ATGGCATC | 0.175

Row | Sequence | PBM E-score
151 | CCGCTTCG | 0.0926
152 | CCAGGAAG | 0.166
153 | CGGGTGCA | 0.0724
154 | CGGGCGCA | 0.0492
155 | GCTGATCC | -0.0746
156 | AGTGGTAG | 0.318
157 | CTCTGTTC | -0.0161
158 | ATCCAATA | 0.303
159 | TACCAGGA | 0.19
160 | CCTAAATC | 0.306
161 | AATGGAAC | 0.154
162 | ACATCCCC | 0.0757
163 | ACCCAGGT | 0.0419
164 | GCGCAGCC | 0.292
165 | GCACTAAA | 0.0118
166 | CCGGAATC | 0.219
167 | AGCAGCCG | 0.285
168 | CAGCTTCC | 0.457
169 | AATCTGGT | 0.281
170 | GCGCCCTA | 0.319
171 | GATGAGAA | -0.138
172 | TAATGGAA | 0.28
